# Assay results from the supplement of paper PMC4466140.
# Legend:
# Test in all cases: SPOT peptide array binding signal intensity (averaged, normalized) (arbitrary units (background-subtracted, floor 0; scale differs between SH3 domains)); higher = stronger binding of the SH3 domain to the peptide
# [1] = biological target: AgAbp1
# Method in brief: (§1)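 GST-SH3 fusions from four yeast species, purified on glutathione Sepharose, were incubated at 10 μg/ml overnight at 4°C on membranes of synthetic 15-mer peptides in which cysteines were replaced with serines. Binding signal is the normalized, background-subtracted spot intensity averaged over replicates, in domain-specific arbitrary units.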
# [2] = biological target: AgBbc1
# Method in brief: as §1
# [3] = biological target: AgBem1-D1
# Method in brief: as §1
# [4] = biological target: AgBzz1-D1
# Method in brief: as §1
# [5] = biological target: AgBzz1-D2
# Method in brief: as §1
# [6] = biological target: AgCyk3
# Method in brief: as §1
# [7] = biological target: AgFus1
# Method in brief: as §1
# [8] = biological target: AgHof1
# Method in brief: as §1
# [9] = biological target: AgHse1
# Method in brief: as §1
# [10] = biological target: AgLsb1
# Method in brief: as §1
# [11] = biological target: AgLsb4
# Method in brief: as §1
# [12] = biological target: AgMyo5
# Method in brief: as §1
# [13] = biological target: AgNbp2
# Method in brief: as §1
# [14] = biological target: AgRvs167
# Method in brief: as §1
# [15] = biological target: AgSho1
# Method in brief: as §1
# [16] = biological target: AgSla1-D1-D2
# Method in brief: as §1
# [17] = biological target: AgSla1-D3
# Method in brief: as §1
# [18] = biological target: CaAbp1-D1
# Method in brief: as §1
# [19] = biological target: CaAbp1-D2
# Method in brief: as §1
# [20] = biological target: CaBbc1
# Method in brief: as §1
# [21] = biological target: CaBem1-D1
# Method in brief: as §1
# [22] = biological target: CaBzz1-D1
# Method in brief: as §1
# [23] = biological target: CaBzz1-D2
# Method in brief: as §1
# [24] = biological target: CaCyk3
# Method in brief: as §1
# [25] = biological target: CaFus1
# Method in brief: as §1
# [26] = biological target: CaHof1
# Method in brief: as §1
# [27] = biological target: CaHse1
# Method in brief: as §1
# [28] = biological target: CaLsb1
# Method in brief: as §1
# [29] = biological target: CaLsb4
# Method in brief: as §1
# [30] = biological target: CaMyo5
# Method in brief: as §1
# [31] = biological target: CaNbp2
# Method in brief: as §1
# [32] = biological target: CaRvs167
# Method in brief: as §1
# [33] = biological target: CaRvs167-3
# Method in brief: as §1
# [34] = biological target: CaSho1
# Method in brief: as §1
# [35] = biological target: CaSla1-D1-D2
# Method in brief: as §1
# [36] = biological target: CaSla1-D3
# Method in brief: as §1
# [37] = biological target: ScAbp1
# Method in brief: as §1
# [38] = biological target: ScBbc1
# Method in brief: as §1
# [39] = biological target: ScBem1-D1
# Method in brief: as §1
# [40] = biological target: ScBzz1-D1
# Method in brief: as §1
# [41] = biological target: ScBzz1-D2
# Method in brief: as §1
# [42] = biological target: ScCyk3
# Method in brief: as §1
# [43] = biological target: ScFus1
# Method in brief: as §1
# [44] = biological target: ScHof1
# Method in brief: as §1
# [45] = biological target: ScHse1
# Method in brief: as §1
# [46] = biological target: ScLsb1
# Method in brief: as §1
# [47] = biological target: ScLsb2
# Method in brief: as §1
# [48] = biological target: ScLsb3
# Method in brief: as §1
# [49] = biological target: ScLsb4
# Method in brief: as §1
# [50] = biological target: ScMyo3
# Method in brief: as §1
# [51] = biological target: ScMyo5
# Method in brief: as §1
# [52] = biological target: ScNbp2
# Method in brief: as §1
# [53] = biological target: ScPex13
# Method in brief: as §1
# [54] = biological target: ScRvs167
# Method in brief: as §1
# [55] = biological target: ScSho1
# Method in brief: as §1
# [56] = biological target: ScSla1-D1-D2
# Method in brief: as §1
# [57] = biological target: ScSla1-D3
# Method in brief: as §1
# [58] = biological target: SpAbp1-D1
# Method in brief: as §1
# [59] = biological target: SpBbc1
# Method in brief: as §1
# [60] = biological target: SpBzz1-D1
# Method in brief: as §1
# [61] = biological target: SpBzz1-D2
# Method in brief: as §1
# [62] = biological target: SpCyk3
# Method in brief: as §1
# [63] = biological target: SpHof1
# Method in brief: as §1
# [64] = biological target: SpHof1-2
# Method in brief: as §1
# [65] = biological target: SpHof1-3
# Method in brief: as §1
# [66] = biological target: SpHse1
# Method in brief: as §1
# [67] = biological target: SpLsb1
# Method in brief: as §1
# [68] = biological target: SpLsb4
# Method in brief: as §1
# [69] = biological target: SpMyo1
# Method in brief: as §1
# [70] = biological target: SpNbp2
# Method in brief: as §1
# [71] = biological target: SpPex13
# Method in brief: as §1
# [72] = biological target: SpRvs167
# Method in brief: as §1
# [73] = biological target: SpSla1-D1-D2
# Method in brief: as §1
# [74] = biological target: SpSla1-D3
# Method in brief: as §1
binder,measurement,setting,value
KRNRLKILLPFLEQS,SPOT peptide array binding signal intensity,[1],7
same,SPOT peptide array binding signal intensity,[2],1.75
same,SPOT peptide array binding signal intensity,[3],102
same,SPOT peptide array binding signal intensity,[4],9
same,SPOT peptide array binding signal intensity,[5],41
same,SPOT peptide array binding signal intensity,[6],0.5
same,SPOT peptide array binding signal intensity,[7],1340
same,SPOT peptide array binding signal intensity,[8],30.5
same,SPOT peptide array binding signal intensity,[9],1380
same,SPOT peptide array binding signal intensity,[10],3.5
same,SPOT peptide array binding signal intensity,[11],126
same,SPOT peptide array binding signal intensity,[12],0.5
same,SPOT peptide array binding signal intensity,[13],102
same,SPOT peptide array binding signal intensity,[14],2.33
same,SPOT peptide array binding signal intensity,[15],200
same,SPOT peptide array binding signal intensity,[16],49.5
same,SPOT peptide array binding signal intensity,[17],12.5
same,SPOT peptide array binding signal intensity,[18],342
same,SPOT peptide array binding signal intensity,[19],154
same,SPOT peptide array binding signal intensity,[20],27
same,SPOT peptide array binding signal intensity,[21],≤ 0
same,SPOT peptide array binding signal intensity,[22],5
same,SPOT peptide array binding signal intensity,[23],66.8
same,SPOT peptide array binding signal intensity,[24],3
same,SPOT peptide array binding signal intensity,[25],4760
same,SPOT peptide array binding signal intensity,[26],0.5
same,SPOT peptide array binding signal intensity,[27],57.2
same,SPOT peptide array binding signal intensity,[28],9.75
same,SPOT peptide array binding signal intensity,[29],21
same,SPOT peptide array binding signal intensity,[30],3
same,SPOT peptide array binding signal intensity,[31],742
same,SPOT peptide array binding signal intensity,[32],61.5
same,SPOT peptide array binding signal intensity,[33],828
same,SPOT peptide array binding signal intensity,[34],1220
same,SPOT peptide array binding signal intensity,[35],5
same,SPOT peptide array binding signal intensity,[36],136
same,SPOT peptide array binding signal intensity,[37],54
same,SPOT peptide array binding signal intensity,[38],2.5
same,SPOT peptide array binding signal intensity,[39],74
same,SPOT peptide array binding signal intensity,[40],20.5
same,SPOT peptide array binding signal intensity,[41],53
same,SPOT peptide array binding signal intensity,[42],102
same,SPOT peptide array binding signal intensity,[43],1980
same,SPOT peptide array binding signal intensity,[44],1.5
same,SPOT peptide array binding signal intensity,[45],2110
same,SPOT peptide array binding signal intensity,[46],3
same,SPOT peptide array binding signal intensity,[47],5
same,SPOT peptide array binding signal intensity,[48],145
same,SPOT peptide array binding signal intensity,[49],9.5
same,SPOT peptide array binding signal intensity,[50],2.5
same,SPOT peptide array binding signal intensity,[51],2.25
same,SPOT peptide array binding signal intensity,[52],130
same,SPOT peptide array binding signal intensity,[53],0.25
same,SPOT peptide array binding signal intensity,[54],18.2
same,SPOT peptide array binding signal intensity,[55],1290
same,SPOT peptide array binding signal intensity,[56],122
same,SPOT peptide array binding signal intensity,[57],3.25
same,SPOT peptide array binding signal intensity,[58],114
same,SPOT peptide array binding signal intensity,[59],1.5
same,SPOT peptide array binding signal intensity,[60],90
same,SPOT peptide array binding signal intensity,[61],≤ 0
same,SPOT peptide array binding signal intensity,[62],3
same,SPOT peptide array binding signal intensity,[63],142
same,SPOT peptide array binding signal intensity,[64],14
same,SPOT peptide array binding signal intensity,[65],624
same,SPOT peptide array binding signal intensity,[66],1780
same,SPOT peptide array binding signal intensity,[67],1.5
same,SPOT peptide array binding signal intensity,[68],56
same,SPOT peptide array binding signal intensity,[69],5.5
same,SPOT peptide array binding signal intensity,[70],443
same,SPOT peptide array binding signal intensity,[71],21
same,SPOT peptide array binding signal intensity,[72],7.5
same,SPOT peptide array binding signal intensity,[73],≤ 0
same,SPOT peptide array binding signal intensity,[74],11
RKQRSIPLSPIVPES,SPOT peptide array binding signal intensity,[61],0.5
same,SPOT peptide array binding signal intensity,[62],1.5
same,SPOT peptide array binding signal intensity,[63],26.8
same,SPOT peptide array binding signal intensity,[64],2.25
same,SPOT peptide array binding signal intensity,[65],340
same,SPOT peptide array binding signal intensity,[66],293
same,SPOT peptide array binding signal intensity,[67],2
same,SPOT peptide array binding signal intensity,[68],25.5
same,SPOT peptide array binding signal intensity,[69],3
same,SPOT peptide array binding signal intensity,[70],115
same,SPOT peptide array binding signal intensity,[71],≤ 0
same,SPOT peptide array binding signal intensity,[72],18.8
same,SPOT peptide array binding signal intensity,[73],≤ 0
same,SPOT peptide array binding signal intensity,[74],1
